Shown are actives, neighbours in structure and some others; about 8.9% of the full set was active somewhere.
KB-V1 cytotox – qHTS assay for MDR1-selective chemotherapeutics: Primary screen using the drug-selected MDR subline cells KB-V1. KB-V1 MDR cells viability, CellTiter-Glo, 72 h. Potency, µM (doses to about 46.1 µM), hits mostly cytotoxic. actives 3.4% (n = 400,000). AID 1347076, 2019; further: nearly all actives have a fitted effect of over 60% in size
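KB-V1 cells (P-gp-expressing MDR subline of KB-3-1) in phenol-red-free DMEM with 10% FBS were exposed to library compounds over a concentration series for 72 h at 37 degrees C. Viability read by CellTiter-Glo luminescence; concentration-effect curves fitted after normalization.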
DRD3 agonist – qHTS of D3 Dopamine Receptor Agonist: qHTS; D3R DiscoveRx beta-arrestin cells, luminescence, 90 min; max activation, %; actives 0.58% (n = 410,000); in the data active means max activation above about 30%
Target sequence (P35462 whole entry, looked up): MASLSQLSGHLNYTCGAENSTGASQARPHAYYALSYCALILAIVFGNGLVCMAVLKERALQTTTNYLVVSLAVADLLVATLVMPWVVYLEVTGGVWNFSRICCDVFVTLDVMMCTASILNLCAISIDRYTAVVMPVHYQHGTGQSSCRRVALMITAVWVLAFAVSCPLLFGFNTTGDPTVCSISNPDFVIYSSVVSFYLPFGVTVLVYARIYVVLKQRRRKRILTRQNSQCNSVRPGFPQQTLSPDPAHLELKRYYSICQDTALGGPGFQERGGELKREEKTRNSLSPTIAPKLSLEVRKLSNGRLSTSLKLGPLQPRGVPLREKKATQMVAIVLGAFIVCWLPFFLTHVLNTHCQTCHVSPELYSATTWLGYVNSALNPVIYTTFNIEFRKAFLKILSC
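Agonist-mode cell screen: cells plated at 1500/well and incubated overnight at 37 °C, then exposed to library compounds for 90 min at 37 °C. Detection reagent was added for 30–60 min at room temperature, and luminescence was read.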
SW480 rerep – A quantitative high throughput screen for small molecules that induce DNA re-replication in SW480 colon adenocarcinoma cells; actives 1.8% (n = 340,000); Potency, µM (top dose mostly 46.1 µM), usual class: activators; SW480 DNA re-replication, Hoechst DNA content imaging, 48 h; further: nearly all actives have a fitted effect of over 55% in size
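Treated cells incubate 48 hr (37 C, 5% CO2), are stained 40 min with Hoechst, and nuclear fluorescence is enumerated; a rise in nuclei with high DNA signal marks re-replication.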
KB-3-1 tox – qHTS assay for MDR1-selective chemotherapeutics: Primary screen using the parental adenocarcinoma cell KB-3-1. KB-3-1 viability, CellTiter-Glo ATP luminescence, 72 h. Potency, µM (doses to about 46.1 µM), hits mostly cytotoxic. actives 1.4% (n = 400,000); further: nearly all actives have a fitted effect of over 60% in size
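Parental KB-3-1 adenocarcinoma cells in phenol-red-free DMEM with 10% FBS were pin-treated with compounds at several concentrations, incubated 72 h at 37 °C, and viability read by CellTiter-Glo luminescence; concentration-effect curves were fitted after normalization.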
MCF10A rereplic – A quantitative high throughput screen for small molecules that induce DNA re-replication in MCF 10a normal breast cells; MCF 10A DNA re-replication, Hoechst nuclear intensity, 48 h; Potency, µM (highest dose often 46.1 µM), most hits filed as activators; actives 2.9% (n = 350,000); AID 624296, 2012; further: nearly all actives have a fitted effect of over 50% in size
D3 antag – qHTS of D3 Dopamine Receptor Antagonist: qHTS; D(3) dopamine receptor (Homo sapiens), P35462; D3R cells, DiscoveRx beta-arrestin luminescence, antagonist mode; hits give low values; max response, negative = inhibition, %; actives 2.5% (n = 360,000); AID 652054, 2013; in the data active means max response below about -50%; inconclusive means no clear call, values can overlap the other calls
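Cells plated overnight at 1500 cells/well, then exposed to library compounds with dopamine controls for 90 minutes at 37 degrees C. DiscoveRx reagent added for 30–60 minutes at room temperature; luminescence read, quantitative HTS format.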
Of the large screens only hits and unclear results are named; the others gave an inactive call; ! = not active in a repeat. Unless noted, the call rests on the fitted dose curve; in most records, active means well fitted curve in the direction sought with a large enough effect; inconclusive means small, poorly fitted or top-dose-only effect, or another doubt; inactive means no such curve, though single readings can be large; an effect the other way counts as inactive or inconclusive.

CCN1CCN(c2cc(N3CCc4ccccc4C3)c(F)cc2[N+](=O)[O-])CC1	KB-V1 cytotox inconclusive, SW480 rerep inconclusive, MCF10A rereplic inconclusive, D3 antag -79
O=C(CCCn1c(=O)c2cccn2c2ccccc21)Nc1cccc(Cl)c1	none (no result: KB-V1 cytotox, SW480 rerep, KB-3-1 tox, MCF10A rereplic, D3 antag)
COc1ccc(NC(=S)NC2CCCCCC2)c(OC)c1	KB-V1 cytotox 18µM, KB-3-1 tox inconclusive
O=C(NCC1CCCO1)c1c(O)nc2sccn2c1=O (configuration not stated)	none
O=C(CSc1ccccc1)Nc1nc2ccccc2[nH]1	KB-V1 cytotox inconclusive, SW480 rerep inconclusive, KB-3-1 tox 15µM, MCF10A rereplic inconclusive
Clc1ccc2nccnc2c1	KB-3-1 tox inconclusive (no result: DRD3 agonist, SW480 rerep, MCF10A rereplic, D3 antag)
CCNC(=S)N/N=C/c1cc(C)n(-c2ccc(Cl)cc2)c1C	KB-V1 cytotox 11.6µM, KB-3-1 tox inconclusive, MCF10A rereplic inconclusive, D3 antag inconclusive
COc1cccc(C(=O)C2CCCN(C/C=C/c3ccccc3OC)C2)c1 (configuration not stated)	MCF10A rereplic inconclusive
CN(CC(=O)Nc1ccccc1Cl)C(=O)COC(=O)c1nc(Cl)c(Cl)c(Cl)c1Cl	SW480 rerep inconclusive, KB-3-1 tox inconclusive, MCF10A rereplic 5.8µM, D3 antag -67
COC(=O)CSc1[nH]c2ccc(Br)cc2c1[N+](=O)[O-]	MCF10A rereplic 12µM
CC(=O)c1ccc(N2CCN(S(=O)(=O)c3ccc(-c4coc(C)n4)cc3)CC2)cc1	none (no result: SW480 rerep, MCF10A rereplic, D3 antag)
COc1cc(Br)c(C2CC(=O)Nc3cc4c(cc32)OCCO4)cc1OC (configuration not stated)	KB-V1 cytotox inconclusive (no result: SW480 rerep, MCF10A rereplic, D3 antag)
COc1ccc(C(=O)/C=C/c2ccc(N3CCCCC3)c([N+](=O)[O-])c2)cc1	KB-V1 cytotox inconclusive, SW480 rerep inconclusive, KB-3-1 tox inconclusive, MCF10A rereplic 8.2µM
O=C(NC1CC1)c1sc2ccccc2c1Cl	none
COc1ccccc1NC(=O)CCN1CCCCCC1	D3 antag -111
Cc1cccc(C)c1-n1c(SCC(=O)N2CC(=O)Nc3ccccc32)nc2ccccc2c1=O	KB-V1 cytotox 18.4µM, KB-3-1 tox inconclusive (no result: SW480 rerep)
COc1ccc(/C=N/NC(=O)c2cccnc2)cc1CSc1ccccn1	KB-V1 cytotox inconclusive, SW480 rerep 13µM, KB-3-1 tox inconclusive, MCF10A rereplic 13µM
CCc1ccccc1NC(=O)Cn1nc(N2CCN(c3ccccc3OC)CC2)ccc1=O	none (no result: SW480 rerep, MCF10A rereplic, D3 antag)
CCc1cccc(NC(=O)Cn2c(=O)c3cccn3c3ccccc32)c1	MCF10A rereplic 18.4µM
COC(=O)[C@H](CC(C)C)N(Cc1ccccc1)S(=O)(=O)N(Cc1ccc(OC)cc1)[C@@H](CC(C)C)C(=O)OC	KB-V1 cytotox 18µM!, KB-3-1 tox inconclusive
Cc1[nH]c(=O)sc1C(=O)NCc1ccc([N+](=O)[O-])cc1	none (no result: SW480 rerep, MCF10A rereplic)
CCc1noc(C)c1C(=O)OCC(=O)Nc1cccc(C)c1	none
CC(=O)c1sc(-c2ccccc2)cc1NS(=O)(=O)c1ccc(C)cc1	KB-V1 cytotox inconclusive, SW480 rerep inconclusive, MCF10A rereplic 11.6µM
CCc1nc(SCc2ccccc2C)n[nH]1	none
CCN(CC(=O)Nc1ccc(NC(C)=O)cc1)CC(=O)Nc1cccc(Cl)c1	none
C=CCNc1nc(NCCOC)c2sc(-c3ccccc3)cc2n1	KB-V1 cytotox inconclusive (no result: SW480 rerep, MCF10A rereplic)
COc1ccc2c(-c3ccccc3)cc(N3CCOCC3)nc2c1	MCF10A rereplic 21µM
COc1ccccc1C1CCN(Cc2ccc3ccccc3c2)CC1	MCF10A rereplic inconclusive, D3 antag -62
O=C(c1ccccc1)c1ccc(-n2ccnc2)c([N+](=O)[O-])c1	KB-V1 cytotox 18.4µM
